# Screening data: PubChem BioAssay, several laboratories
# Shown are actives, neighbours in structure and some others; about 4% of the full set was active somewhere.
# FBA Mtb inh: inhibitors of M. tuberculosis fructose-bisphosphate aldolase; hit rate 2.3% among 360,000; AID 588726; purified M. tuberculosis FBA, fluorescence read-out; inhibition, % at 1 µM; P9WQA3; in the data active = inhibition above about 27%;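 note: 0% = vehicle and 100% = reference inhibitor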
# Target sequence (P9WQA3 whole entry, looked up): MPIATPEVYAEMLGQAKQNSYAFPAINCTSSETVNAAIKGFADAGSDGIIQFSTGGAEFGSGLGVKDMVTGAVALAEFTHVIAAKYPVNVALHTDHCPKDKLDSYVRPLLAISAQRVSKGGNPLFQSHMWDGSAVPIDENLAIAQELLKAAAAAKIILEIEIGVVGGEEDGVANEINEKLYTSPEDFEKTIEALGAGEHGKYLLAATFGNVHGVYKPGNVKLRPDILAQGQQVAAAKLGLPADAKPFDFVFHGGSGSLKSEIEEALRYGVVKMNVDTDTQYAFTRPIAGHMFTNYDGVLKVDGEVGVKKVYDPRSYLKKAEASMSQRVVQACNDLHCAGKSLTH
# Mtb bLac sens: beta-lactam sensitization of Mtb H37Rv; M. tuberculosis H37Rv growth with meropenem, percent inhibition; inhibition, % at 25 µM; hit rate 0.27% among 330,000; call rule not given here;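 note: growth measured after seven days incubation then overnight dye step; 0% = bacteria only wells and 100% = bacteria with antibiotic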
# CCHF vOTU inh: CCHFV vOTU protease inhibition. Pep-AMC fluorescence. inhibition, % at 11.5 µM. AID 651958. hit rate 0.55% among 370,000; note: 0% = vehicle wells with enzyme and 100% = no enzyme wells
# GDH-TPI counter-1: counter-screen for M. tuberculosis FBA inhibitors: GDH-TPI coupled enzymes; GDH-TPI coupled enzyme counterscreen, NADH absorbance; inhibition, % at 4.8 µM; hit rate 1.2% among 360,000;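 note: 0% = DMSO wells and 100% = wells lacking the enzyme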
# MazEF act: activators of E. coli MazEF toxin-antitoxin RNase | P0AE70 | FAM/BHQ RNA-DNA oligo cleavage fluorescence, 5 h | activation, % at 20 µM | hit rate 0.32% among 350,000; in the data active = activation above about 50%
# Mtb FBA confirm: Mtb FBA inhibition, confirmed; shares compounds with FBA Mtb inh; purified M. tuberculosis FBA, fluorescence read-out; inhibition, % at 1 µM; hit rate 78% among 5,600; AID 651616; in the data active = inhibition above about 27%;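 note: 0% = vehicle wells and 100% = reference inhibitor wells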
# GDH-TPI counter-2: GDH-TPI inhibition counter-screen for FBA inhibitors | shares compounds with FBA Mtb inh | GDH-TPI coupled enzyme counterscreen, fluorescence | inhibition, % at 1 µM | hit rate 81% among 5,600; in the data active = inhibition above about 10%
# An asterisk follows results filed as active; · = no result given; + = active, no number. Cut-off read from the data, not from the text of the source, unless noted: active = inhibition above about 30%; inactive = the rest.
SMILES,FBA Mtb inh,Mtb bLac sens,CCHF vOTU inh,GDH-TPI counter-1,MazEF act,Mtb FBA confirm,GDH-TPI counter-2
C=CCN(C(=O)C1CC(=O)N(C2CCCC2)C1)c1nc(-c2ccc(S(C)(=O)=O)cc2)cs1 (stereo not given),18,31,15,-1,1,·,·
COc1cccc(Cn2c(N)c(C#N)c3nc4ccccc4nc32)c1OC,7,61,-19,7,10,·,·
C#CCN1CC(N(C)CCOC(=O)c2cc(C)cc(C)c2)CS1(=O)=O (stereo not given),·,·,-11,·,·,·,·
Cc1ccc(-n2nc3ccc(N)cc3n2)c(C)c1,100*,-3,-128,20,9,+,+
Cc1nc2sc3c(NCc4ccco4)ncnc3c2c2c1COC(C)(C)C2,5,7,-5,-1,-1,·,·
O=c1c2ccccc2nc2c3ccccc3c(NCCN3CCOCC3)nn12,·,-7,-26,·,·,·,·
COc1ccc(C2Nc3ccccc3C(=O)N2NC(C)=O)c(OC)c1 (stereo not given),41*,2,-73,11,-2,72*,50*
CCOC(=O)c1[nH]c2ccccc2c1NC(=O)NC(C)C,4,-5,-2,16,7,·,·
CCCOc1ccc(-c2nc(C#N)c(N3CCN(CC)CC3)o2)cc1,44*,74,-7,4,-2,+,+
Cc1cc(C(C)C)n2c(nc3ccccc32)c1C#N,·,1,·,·,·,·,·
CCC(NC(=O)NCc1ccccc1)(C(F)(F)F)C(F)(F)F,2,7,-7,1,-2,·,·
O=C(COC(=O)c1ccccc1Br)NCCC1=CCCCC1,0,60,-1,-2,-16,·,·
Cc1ccc(-c2nc3c(c(=O)[nH]c(=O)n3Cc3ccccc3)n2Cc2ccccc2)o1,38*,·,-8,10,4,153*,133*
Cn1c2ccccc2c(=O)c2ccc(NCCc3cccs3)cc21,109*,91,-73,30,-12,5,-1
Cc1ccc(CNc2ncnc3ccc(-c4ccc(CO)o4)cc23)o1,81*,·,-33,26,·,8,-1
CCOc1ccc(OCC(=O)N2CCC3(CC2)CC(=O)c2ccccc2O3)cc1,7,-11,8,8,2,·,·
CC(C)Cc1nc(N2CCOCC2)c(C#N)c2c1COC(C)(C)C2,37*,5,-7,10,0,-1,-1
CC(C)CN(CC(C)C)C(=O)CSc1nc2cccnc2n1C,·,·,-9,·,·,·,·
CCc1nnc(SCC(=O)Nc2ccccc2)n1CC1CCCO1 (stereo not given),2,-10,22,-1,-3,·,·
COc1ccc2cc(C(=O)CS(=O)(=O)c3ccccc3)c(=O)oc2c1,57*,-7,-32,23,7,56*,46*
C=CCN1C(=O)[C@H](CC(=O)NCCc2ccccc2OC)[C@@]2(C(=O)OCC)CCCC=C12,·,·,-1,·,·,·,·
COc1cc(Cn2c(N)c(C#N)c3nc4ccccc4nc32)cc(OC)c1,109*,-5,-91,17,7,+,173*
COc1ccc2nc(/C=N/NC(=O)[C@@H]3CCCN3C(=O)OC(C)(C)C)ccc2c1,99*,-10,-72,9,-2,54*,46*
NC(=O)NNC1=Nc2cccc3cccc1c23,5,2,5,7,-4,·,·
COc1cc2sc3cc(NCC[C@@H]4CCCN4C)ccc3c(=O)c2cc1OC,32*,73,-39,42*,2,+,194*
Cc1ccc(S(=O)(=O)N[C@H](C(=O)Oc2ccc3c(C(F)(F)F)cc(=O)oc3c2)c2ccccc2)cc1,24,-7,·,10,-21,·,·
O=C(CSc1nnc(-c2ccc(Cl)cc2)n1Cc1ccco1)Nc1ccc(S(=O)(=O)Nc2nccs2)cc1,·,·,17,·,·,·,·
Cc1cccc2c(N)c3c(nc12)N(C)CC3,31*,-3,8,-4,1,77*,45*
CC(=O)Nc1ccc(NC(=O)C2(C)Cc3c(-c4ccc5c(c4)OCO5)ccnc3O2)cc1 (stereo not given),52*,·,6,0,·,6,-6
CNc1nc(-c2ccccc2)c2sccc2n1,78*,·,-105,17,·,8,-4
